Source: PubChem (National Center for Advancing Translational Sciences (NCATS))
The list is not random: actives were taken first. Their share in the collection is about 10%.
FLuc inh – Firefly luciferase inhibition profiling of diverse chemical library using quantitative high-throughput screening; Luciferin 4-monooxygenase (Photinus pyralis), P08659; purified P. pyralis luciferase, luminescence, biochemical; Potency, µM (doses to about 115 µM), hits mostly inhibitors; hit rate 2.5% among 76,000; AID 1347043, 2019; further: on the % scale 0 is the no-effect control and ±100 the full control effect; nearly all actives have a fitted effect of over 65% in size
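Luminescence read by CCD imaging after purified firefly luciferase (10nM final) was added to substrate buffer holding 10uM D-luciferin and 10uM ATP, pH 7.5, pre-dosed with compound.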
GPT2 inhibitor – Primary qHTS assay for inhibitors of Glutamate pyruvate transaminase 2 (GPT2). Alanine aminotransferase 2 (Homo sapiens), Q8TD30. Recombinant GPT2, coupled pyruvate oxidase/HRP Amplex Red fluorescence. Potency, µM (top dose mostly 57.7 µM), for inactives: at the top dose activity change, negative = inhibition, hits mostly inhibitors. hit rate 0.25% among 100,000. AID 1671188, 2021; further: on the % scale 0 is the no-effect control and ±100 the full control effect; nearly all actives have a fitted effect of over 60% in size
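GPT2 10ng/uL, a-KG 250uM, L-Ala 2mM, HEPES pH7.5 + 0.0001% Tween; 30 min RT. Then Amplex mix (PO/HRP/ThPP), 30 min RT dark, fluorescence. AOA 50uM used as positive control.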
HEK cytotox – Cytotoxic Profiling in HEK 293 Cell Line of Diverse Libraries Using Quantitative High-Throughput Screening; hit rate 6.6% among 94,000; Potency, µM (top dose mostly 115 µM), inactives show top-dose activity change, negative = cytotoxicity, hits mostly inhibitors; HEK 293 viability, ATP luminescence (CellTiter-Glo), 48-72 h; further: on the % scale 0 is the no-effect control and ±100 the full control effect; nearly all actives have a fitted effect of over 60% in size
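CellTiter-Glo luminescence (cellular ATP) was read after 48 or 72 hr of compound exposure at 37 degree Celsius. Cells were HEK 293 plated at 250 cells/well.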
hNpr1 antagonist – Natriuretic polypeptide receptor (hNpr1) antagonism - Primary qHTS; Potency, µM (titrated, usually from 46.3 µM), inactives show at the top dose activity change, negative = inhibition, most hits filed as inhibitors; Atrial natriuretic peptide receptor 1 (Homo sapiens), P16066; hit rate 1.6% among 76,000; HEK293 hNpr1 GloSensor cGMP, ANP-stimulated luminescence; calls by dose curve; further: on the % scale 0 is the no-effect control and ±100 the full control effect; nearly all actives have a fitted effect of over 60% in size
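Compound pre-incubated 30 min at room temperature on GloSensor-loaded HEK293 cells stably carrying hNpr1 and the pGS-40F cGMP biosensor. Stimulation uses hNppA at 0.1 nM final; luminescence is taken at baseline and 20 min post-agonist.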
NIH3T3 tox – Cytotoxic Profiling in NIH 3T3 Cell Line of Diverse Libraries Using Quantitative High-Throughput Screening; Potency, µM (titrated, usually from 96.7 µM), for inactives: at the highest dose activity change, negative = cytotoxicity, hits mostly inhibitors; hit rate 4.3% among 94,000; NIH 3T3 viability, CellTiter-Glo ATP luminescence, 48-72 h; further: on the % scale 0 is the no-effect control and ±100 the full control effect; nearly all actives have a fitted effect of over 55% in size
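NIH 3T3 cells at 400 cells/well received 23 nL of compound by pintool and were incubated 48 or 72 h at 37 °C. Viability was read as ATP-coupled CellTiter-Glo luminescence.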
NPR1 antag cnf – Natriuretic polypeptide receptor (hNpr1) antagonism - Confirmation; shares compounds with hNpr1 antagonist; HEK293 hNpr1 cGMP GloSensor luminescence, ANP-stimulated; Potency, µM (highest dose often 57.6 µM), for the others: top-dose activity change, negative = inhibition, usual class: inhibitors; hit rate 76% among 1,400; AID 1347044, 2019; calls by dose curve; further: nearly all actives have a fitted effect of over 70% in size
NPR2 antag – Natriuretic polypeptide receptor (hNpr2) antagonism - Subtype selectivity assay | hit rate 67% among 1,400 | Potency, µM (top dose mostly 57.6 µM), without a hit: top-dose activity change, negative = inhibition, actives largely listed as inhibitors | shares compounds with hNpr1 antagonist | HEK293 hNpr2 GloSensor cGMP luminescence, CNP-stimulated; calls by dose curve; further: nearly all actives have a fitted effect of over 70% in size
FLuc counter – Natriuretic polypeptide receptor (hNpr1) antagonism - Confirmation firefly luciferase (FLuc) inhibition counterscreen; shares compounds with hNpr1 antagonist; purified FLuc enzyme, luminescence, Km substrate; Potency, µM (highest dose often 57.6 µM), for inactives: at the highest dose activity change, negative = inhibition, actives largely listed as inhibitors; hit rate 0.7% among 1,400; further: 0% is about no effect
GloSensor ctrl – Natriuretic polypeptide receptor (hNpr1) antagonism - Counterscreen GloSensor control cell line; Potency, µM (top dose mostly 57.6 µM), for inactives: top-dose activity change, negative = inhibition, hits mostly inhibitors; hit rate 69% among 1,400; HEK293 GloSensor cGMP, SNP-stimulated, luminescence; shares compounds with hNpr1 antagonist; AID 1347051, 2019; calls by dose curve; further: on the % scale 0 is the no-effect control and ±100 the full control effect; nearly all actives have a fitted effect of over 70% in size
* marks the source's active call; other numbers are inactive results; [ ] = remark or other dose. Unless noted, the call rests on the fitted dose curve; in most records, active means well fitted curve in the direction sought with a large enough effect; inconclusive means small, poorly fitted or top-dose-only effect, or another doubt; inactive means no such curve, though single readings can be large; an effect the other way counts as inactive or inconclusive. Potency means the concentration at half of the fitted maximal effect.

Results for CCc1noc(-c2nc(-c3ccc(OC)cc3)no2)n1 ?
FLuc inh: inconclusive; GPT2 inhibitor: inactive; HEK cytotox: inconclusive; hNpr1 antagonist: -22%; NIH3T3 tox: 1%

Results for CCC1Oc2ccc(NC(=O)c3ccccc3OC(C)=O)cc2CN(Cc2ccccc2F)C1=O (stereo unspecified) ?
FLuc inh: inactive; GPT2 inhibitor: -21%; HEK cytotox: 25µM*; hNpr1 antagonist: 0.71µM*; NIH3T3 tox: 14µM*; NPR1 antag cnf: 24µM*; NPR2 antag: 24µM*; FLuc counter: -4%; GloSensor ctrl: 22µM*

How did Cc1ccccc1C(=O)N1CCC2(CC1)N=C(c1ccc(Br)cc1)NO2 do in these assays?
FLuc inh: inactive; GPT2 inhibitor: inactive; HEK cytotox: inconclusive; hNpr1 antagonist: 14µM*; NIH3T3 tox: inconclusive; NPR1 antag cnf: 27µM*; NPR2 antag: 24µM*; FLuc counter: 2%; GloSensor ctrl: 24µM*

Results for O=C(c1[nH]nc2c1CCc1ccccc1-2)N1CCC(c2noc(-c3cccnc3)n2)C1 (stereo unspecified) ?
FLuc inh: inactive; GPT2 inhibitor: inactive; HEK cytotox: 35µM*; hNpr1 antagonist: 13µM*; NIH3T3 tox: inconclusive; NPR1 antag cnf: 22µM*; NPR2 antag: 24µM*; FLuc counter: -3%; GloSensor ctrl: 22µM*

What do the screens show for `COc1cccc(CNC(=O)c2ccc3nnc(-c4ccoc4)n3c2)c1`?
GPT2 inhibitor: 2%[88.5 µM]; HEK cytotox: inconclusive; NIH3T3 tox: inconclusive

Results for COc1cccc(CC(=O)N2CCC(n3cc(-c4nc(-c5ccccc5)no4)nn3)CC2)c1 ?
FLuc inh: inactive; GPT2 inhibitor: 5%; HEK cytotox: 32µM*; hNpr1 antagonist: 10µM*; NIH3T3 tox: inconclusive; NPR1 antag cnf: 11µM*; NPR2 antag: 11µM*; FLuc counter: -23%; GloSensor ctrl: 12µM*

How did COc1ccc(C(=O)N2CCN(c3cc(-c4ccc(Cl)cc4)[nH]n3)CC2)cc1OC do in these assays?
FLuc inh: inactive; GPT2 inhibitor: inactive; HEK cytotox: 35µM*; hNpr1 antagonist: 6.3µM*; NIH3T3 tox: inconclusive; NPR1 antag cnf: 15µM*; NPR2 antag: 19µM*; FLuc counter: -10%; GloSensor ctrl: 14µM*

How did Clc1ccc(C2Cn3nnc(-c4nc(C5CC5)no4)c3CO2)cc1 (stereo unspecified) do in these assays?
FLuc inh: inactive; GPT2 inhibitor: inactive; HEK cytotox: inconclusive; hNpr1 antagonist: inconclusive; NIH3T3 tox: inconclusive; NPR1 antag cnf: inconclusive; NPR2 antag: -22%; FLuc counter: 4%; GloSensor ctrl: 1%

Results for O=C1CCC2(CCN1Cc1ccccc1)CCN(S(=O)(=O)c1cccs1)CC2 ?
FLuc inh: inactive; GPT2 inhibitor: -3%; HEK cytotox: inconclusive; hNpr1 antagonist: inconclusive; NIH3T3 tox: inconclusive; NPR1 antag cnf: inconclusive; NPR2 antag: -28%; FLuc counter: 0%; GloSensor ctrl: inconclusive

Results for Cc1ccc(NC(=O)N2CCC(n3cnnc3C3CC3)C2)cc1Cl (stereo unspecified) ?
FLuc inh: inactive; GPT2 inhibitor: inactive; HEK cytotox: 6%; hNpr1 antagonist: 0%; NIH3T3 tox: inactive

How did COc1ccc(S(=O)(=O)NC[C@H]2COCc3nc4c(C)cccc4n32)cc1 do in these assays?
FLuc inh: inactive; GPT2 inhibitor: 3%[88.5 µM]; HEK cytotox: inconclusive; hNpr1 antagonist: 25µM*; NIH3T3 tox: inconclusive; NPR1 antag cnf: 18µM*; NPR2 antag: 22µM*; FLuc counter: 0%[86.2 µM]; GloSensor ctrl: 14µM*

What do the screens show for `Cn1c(CNC(=O)c2ccc3nccn3c2)nc2cc(C(F)(F)F)ccc21`?
FLuc inh: inactive; GPT2 inhibitor: inconclusive; HEK cytotox: inconclusive; hNpr1 antagonist: 11µM*; NIH3T3 tox: inconclusive; NPR1 antag cnf: 22µM*; NPR2 antag: 19µM*; FLuc counter: -10%; GloSensor ctrl: 27µM*

What do the screens show for `Cc1ccc(S(=O)(=O)N2CCC(n3cnnc3-c3ccccc3)CC2)c(C)c1`?
FLuc inh: inactive; GPT2 inhibitor: inactive; HEK cytotox: inconclusive; hNpr1 antagonist: -29%; NIH3T3 tox: inconclusive; NPR1 antag cnf: inconclusive; NPR2 antag: inconclusive; FLuc counter: 6%; GloSensor ctrl: -21%

What do the screens show for `O=C(NCc1ccccc1C(F)(F)F)c1cccc2c1CCN2C(=O)C1CC1`?
FLuc inh: inactive; GPT2 inhibitor: 5%; HEK cytotox: -31%; hNpr1 antagonist: 0%; NIH3T3 tox: -15%

Results for O=C1CN(C(=O)CCC(=O)N2CCc3nc4cc(-c5ccccc5)[nH]n4c(=O)c3C2)c2ccccc2N1 ?
FLuc inh: inactive; GPT2 inhibitor: -3%; HEK cytotox: -6%; hNpr1 antagonist: -5%; NIH3T3 tox: -37%

How did Cc1ccc(NC(=O)CN2C(=O)NC(c3ccc(Cl)cc3)C3=C2COC3=O)c(Cl)c1 (stereo unspecified) do in these assays?
FLuc inh: inactive; GPT2 inhibitor: 0%; HEK cytotox: 45µM*; hNpr1 antagonist: inconclusive; NIH3T3 tox: inconclusive; NPR1 antag cnf: inconclusive; NPR2 antag: -28%; FLuc counter: 4%; GloSensor ctrl: -20%

Results for O=C(NC1CCCCCCC1)c1nnn2c1COC(c1ccc(F)cc1)C2 (stereo unspecified) ?
FLuc inh: inactive; GPT2 inhibitor: inactive; HEK cytotox: inconclusive; hNpr1 antagonist: inconclusive; NIH3T3 tox: inconclusive; NPR1 antag cnf: inconclusive; NPR2 antag: inconclusive; FLuc counter: -1%; GloSensor ctrl: inconclusive

What do the screens show for `COc1ccc(Cl)cc1C(=O)N1CCN(C(=O)c2nnn3c2COC(c2ccccc2)C3)CC1` (stereo unspecified)?
FLuc inh: inactive; GPT2 inhibitor: inactive; HEK cytotox: inconclusive; hNpr1 antagonist: inconclusive; NIH3T3 tox: inconclusive; NPR1 antag cnf: inconclusive; NPR2 antag: inconclusive; FLuc counter: 2%; GloSensor ctrl: -25%
